In PubChem BioAssay AID1159580 (chemical genetic matrix, 2015):
Values joined by “and” are separate entries in the source; they are usually repeats but may differ in a detail not shown here. Identical values can stand only once. Hit rate of the full screen: of about 5,500 compounds, about 2,000 (36%) were called active. Inconclusive results (about 18%) are left out. Cut-off read from the data, not from the text of the source: active = normalized growth mostly below about 0.91 (no sharp cut-off); inconclusive = no clear call, values can overlap the other calls; inactive = mostly above about 0.92. Some of the results follow.

Assay: chemical genetic growth profiling, strain panel (AID 1159580);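 note: tested at 20 µM; growth read once vehicle control cultures reached saturation at 30 °C; 1 = growth at the plate median or of vehicle wells; lower values mean less growth of the strain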
Conditions: S. cerevisiae deletion strains, growth OD

Measured: normalized growth

COc1ccc2c3c([nH]c2c1)C(C)=NCC3
inactive: locus YAL013W, strain DEP1, active compounds read low 1.01 | locus YAL021C, strain ccr4, active compounds read low 0.997 | locus YAL026C, strain drs2, active compounds read low 1.02 | locus YAL030W, strain snc1, active compounds read low 1.01 | locus YBL061C, strain skt5, active compounds read low 1.01 | locus YBR009C, strain hhf1, active compounds read low 0.989 | locus YBR021W, strain FUR4, active compounds read low 1.01 | locus YBR023C, strain chs3, active compounds read low 0.999 | locus YBR171W, strain sec66, active compounds read low 1.01 | locus YBR229C, strain ROT2, active compounds read low 1 | locus YBR231C, strain swc5, active compounds read low 0.997 | locus YBR279W, strain paf1, active compounds read low 1.01 | locus YCL016C, strain dcc1, active compounds read low 1 | locus YCL029C, strain bik1, active compounds read low 0.984 | locus YCL069W, strain vba3, active compounds read low 1.01 | locus YCR088W, strain abp1, active compounds read low 1.01 | locus YDL005C, strain med2, active compounds read low 0.99 | locus YDL035C, strain GPR1, active compounds read low 1.02 | locus YDL040C, strain nat1, active compounds read low 0.986 | locus YDL074C, strain BRE1, active compounds read low 1 | locus YDL101C, strain DUN1, active compounds read low 1.01 | locus YDL134C, strain PPH21, active compounds read low 1 | locus YDL185W, strain tfp1, active compounds read low 0.975 | locus YDL192W, strain arf1, active compounds read low 0.993 | locus YDR001C, strain nth1, active compounds read low 1.02 | locus YDR069C, strain doa4, active compounds read low 0.992 | locus YDR101C, strain arx1, active compounds read low 0.986 | locus YDR137W, strain rgp1, active compounds read low 1.01 | locus YDR150W, strain NUM1, active compounds read low 1.01 | locus YDR159W, strain sac3, active compounds read low 1 | locus YDR162C, strain NBP2, active compounds read low 1 | locus YDR195W, strain ref2 0.954 | locus YDR297W, strain sur2, active compounds read low 0.991 | locus YDR318W, strain mcm21, active compounds read low 0.983 | locus YDR334W, strain swr1, active compounds read low 1.01 | locus YDR335W, strain msn5, active compounds read low 1.01 | locus YDR388W, active compounds read low 0.983 | locus YDR392W, strain spt3, active compounds read low 1.01 | locus YDR502C, strain sam2, active compounds read low 0.989 | locus YEL003W, strain gim4, active compounds read low 1 | locus YEL037C, strain rad23, active compounds read low 1 | locus YEL061C, strain CIN8 (second series), active compounds read low 1.03 | locus YEL061C, strain CIN8, active compounds read low 1.01 | locus YER015W, strain faa2, active compounds read low 0.988 | locus YER016W, strain bim1, active compounds read low 1 | locus YER110C, active compounds read low 0.981 | locus YER111C, strain swi4, active compounds read low 0.993 | locus YER155C, strain BEM2 (second series), active compounds read low 0.98 | locus YER155C, strain BEM2, active compounds read low 1.01 | locus YER167W, strain BCK2, active compounds read low 1.01 | locus YFR010W, strain ubp6, active compounds read low 0.999 | locus YGL078C, strain dbp3, active compounds read low 0.987 | locus YGL086W, strain mad1, active compounds read low 0.991 | locus YGL167C, strain pmr1, active compounds read low 0.993 | locus YGL173C, strain kem1, active compounds read low 0.984 | locus YGL227W, strain vid30, active compounds read low 1 | locus YGL240W, strain doc1, active compounds read low 1.01 | locus YGL248W, strain PDE1, active compounds read low 1 | locus YGL253W, strain hxk2, active compounds read low 1.03 | locus YGR078C, strain PAC10, active compounds read low 1 | locus YGR135W, strain pre9, active compounds read low 0.988 | locus YGR229C, strain SMI1, active compounds read low 1.03 | locus YGR252W, strain gcn5, active compounds read low 0.963 | locus YHR013C, strain ard1, active compounds read low 0.948 | locus YHR027C, strain rpn1, active compounds read low 1.01 | locus YHR030C, strain SLT2, active compounds read low 1.01 and 0.978 | locus YHR079C, strain IRE1 (second series), active compounds read low 0.992 | locus YHR079C, strain IRE1, active compounds read low 1 | locus YHR094C, strain hxt1, active compounds read low 0.991 | locus YHR129C, strain ARP1, active compounds read low 0.999 | locus YHR142W, strain chs7, active compounds read low 1.01 | locus YHR200W, strain rpn10, active compounds read low 0.982 | locus YIL066C, strain RNR3, active compounds read low 1.01 | locus YIL073C, strain SPO22, active compounds read low 1.03 | locus YIL125W, strain kgd1, active compounds read low 0.988 | locus YIR030C, strain dcg1, active compounds read low 0.988 | locus YJL092W, strain hpr5, active compounds read low 1.02 | locus YJL095W, strain BCK1 (second series), active compounds read low 1 | locus YJL095W, strain BCK1, active compounds read low 1.02 and 0.991 | locus YJL115W, strain asf1, active compounds read low 0.994 | locus YJL129C, strain trk1, active compounds read low 1.02 | locus YJL134W, strain LCB3, active compounds read low 1 | locus YJL154C, strain vps35, active compounds read low 1 | locus YJL164C, strain tpk1, active compounds read low 1 | locus YJL166W, strain qcr8, active compounds read low 1 | locus YJL168C, strain set2, active compounds read low 0.986 | locus YJL187C, strain SWE1 (second series), active compounds read low 1.01 | locus YJL187C, strain SWE1, active compounds read low 0.993 | locus YJR043C, strain POL32, active compounds read low 0.982 | locus YJR066W, strain TOR1, active compounds read low 0.929 | locus YJR075W, strain HOC1, active compounds read low 1.01
